The text below walks through data of PubChem BioAssay.

The subject of assay [1] is TRPC4 beta (transient receptor potential cation channel C4), mouse. In words: TRPC4 cation channel opening, retest – cell-based, Fluo4 calcium, HEK293 TRPC4beta/mu-opioid, duplicates, 10 µM, confirmation (AID 2426;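 active means fluorescence ratio normalized to control raised more than 50% in primary screen plus both repeat runs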;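 further: percent rise of integrated ratio over buffer wells lacking compound which define 0%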). The settings on record: Fluo4 calcium fluorescence, at 10 µM; active compounds read high.
In assay [2] the test system is transient receptor potential cation channel C4 beta (TRPC4), mouse. In words: TRPC4 cation channel opening, second retest – cell-based, second round, Fluo4, HEK293 TRPC4beta/mu-opioid, 1 µM, confirmation (AID 2461;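 active means primary screen active and over 50% activation in each of two duplicate runs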;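 on activation: 0% = wells without test compound as baseline of integrated fluorescence ratio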). The settings on record: Fluo4 calcium fluorescence, at 1 µM; active compounds read high.
Assay [3] concerns TRPC4 (transient receptor potential cation channel C4 beta), mouse. The experiment in a line: potentiation of DAMGO EC20 TRPC4 response – cell-based, second round, Fluo-4, HEK293 TRPC4beta/mu-opioid, 1 µM, confirmation (AID 2554;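 active means primary screen hit whose fluorescence ratio, in both repeats, exceeds the weak agonist control mean by 3 SD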). The conditions noted are these: DAMGO EC20, Fluo-4 calcium flux, at 1 µM; active compounds read high. (Calcium assays in cells follow changes in intracellular calcium, usually with a dye or a luminescent sensor.)

For assay [4], the system named is TRPC4 beta (transient receptor potential cation channel C4), mouse. The experiment in a line: potentiation of DAMGO EC20 TRPC4 response – cell-based, Fluo-4, HEK293 TRPC4beta/mu-opioid, confirmation (AID 2555). The settings on record: DAMGO EC20, Fluo-4 calcium flux, at 10 µM; active compounds read high.
Assay [5] addresses Short transient receptor potential channel 4 (Mus musculus) (UniProt Q9QUQ5). In words: blockers of DAMGO-evoked TRPC4 calcium flux – cell-based, Fluo4, HEK293 TRPC4beta/mu-opioid, confirmation (AID 2636;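 active means calcium signal cut by more than 3 SD below the full-agonist control yet still positive, in both repeats and the earlier primary screen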). The settings on record: at 10 µM; active compounds read high.
Assay [6] shares this target. The experiment in a line: blockers of DAMGO-evoked TRPC4 calcium flux – cell-based, second round, Fluo4, HEK293 TRPC4beta/mu-opioid, 1 µM, confirmation (AID 2637;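 active means calcium signal ratio cut to more than 3 SD under the fully stimulated control mean yet still positive, in both repeats and the primary screen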;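 on inhibition: percent of integrated ratio relative to wells lacking test compound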). The settings on record: at 1 µM; active compounds read high.
Assay [7] has the same target. In words: potentiation of DAMGO-evoked TRPC4 calcium signal – cell-based, HEK293 TRPC4/mu-opioid, Fluo-4 calcium, EC20 DAMGO, dose response (AID 434941;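 active means earlier screen potentiator hit that boosts the TRPC4 ion channel at some dose, with a dose response; inactive means no potentiation, no dose response, or not a prior hit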;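 further: calcium entry triggered by an EC20 dose of DAMGO at the co-expressed mu-opioid receptor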).
In assay [8] the target is Short transient receptor potential channel 6 (Mus musculus) (UniProt Q61143). The experiment in a line: TRPC6 blockade by TRPC4 inhibitor hits – cell-based, HEK293, membrane potential dye, duplicate, selectivity assay for TRPC4 inhibitor project, confirmation (AID 434948;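 active means active in primary screen and both duplicates, each dropping signal beyond three positive-control SD with fluorescence still positive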). The conditions noted are these: HEK293 TRPC6, membrane potential dye fluorescence, at 10 µM; inhibition: active compounds read high, stimulated with maximal-effect acetylcholine unless noted; outcome: stimulated with maximal-effect acetylcholine unless noted.
Sequence of Short transient receptor potential channel 6 (Mus musculus) (Q61143 whole entry, looked up): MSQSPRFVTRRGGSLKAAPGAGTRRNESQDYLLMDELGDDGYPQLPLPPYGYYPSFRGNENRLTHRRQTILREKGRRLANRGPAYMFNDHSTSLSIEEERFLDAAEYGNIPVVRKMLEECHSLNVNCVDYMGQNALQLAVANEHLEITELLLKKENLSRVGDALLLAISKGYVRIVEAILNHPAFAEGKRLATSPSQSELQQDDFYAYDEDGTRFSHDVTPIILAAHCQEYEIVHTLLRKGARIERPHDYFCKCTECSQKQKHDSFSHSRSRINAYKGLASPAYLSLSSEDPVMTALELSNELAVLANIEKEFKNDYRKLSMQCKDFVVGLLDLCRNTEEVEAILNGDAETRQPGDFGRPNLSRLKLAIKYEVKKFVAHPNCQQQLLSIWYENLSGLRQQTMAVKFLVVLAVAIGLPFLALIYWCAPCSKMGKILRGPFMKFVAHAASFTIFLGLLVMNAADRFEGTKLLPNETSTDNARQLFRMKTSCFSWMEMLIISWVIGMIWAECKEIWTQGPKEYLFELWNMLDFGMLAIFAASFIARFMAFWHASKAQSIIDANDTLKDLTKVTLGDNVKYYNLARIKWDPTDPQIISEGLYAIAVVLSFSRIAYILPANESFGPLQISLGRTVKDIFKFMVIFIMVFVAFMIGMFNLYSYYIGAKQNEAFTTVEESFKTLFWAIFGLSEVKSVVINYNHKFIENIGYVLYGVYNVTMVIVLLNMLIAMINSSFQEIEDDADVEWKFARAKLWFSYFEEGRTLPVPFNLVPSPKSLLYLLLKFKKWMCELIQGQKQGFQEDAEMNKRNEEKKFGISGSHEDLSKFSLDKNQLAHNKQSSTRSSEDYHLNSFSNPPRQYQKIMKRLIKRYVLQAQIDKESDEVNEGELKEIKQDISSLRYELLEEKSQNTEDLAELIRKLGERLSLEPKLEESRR

The target is the same in assay [9]. The experiment in a line: TRPC6 opening by TRPC4 activator hits – cell-based, HEK293, membrane potential dye, duplicate, selectivity assay for TRPC4 activator project, confirmation (AID 434950;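 active means membrane potential signal rise above negative control mean plus 3 SD in both duplicates, also active in the earlier TRPC4 screen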;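 on activation: 0% = buffer only wells and 100% = acetylcholine maximal-effect wells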). The settings on record: HEK293 TRPC6, membrane potential fluorescence, at 10 µM; activation: active compounds read high; outcome: activation.
Assay [10] has the same target. The experiment in a line: positive modulators of mouse TRPC6 channel – HEK293 cells, membrane potential dye, duplicate, selectivity assay for TRPC4 potentiator project, confirmation (AID 434952;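 active means compound raising the membrane signal above positive-control mean plus 3 SD in both repeats, and a primary screen hit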). The settings on record: HEK293 TRPC6, membrane potential dye fluorescence, at 10 µM; maximal acetylcholine added after compound unless noted.
Assay [11] concerns the target Short transient receptor potential channel 4 (Mus musculus) (UniProt Q9QUQ5). The experiment in a line: calcium flux activators in TRPC4/5HT1a cells, counter-screen for TRPC4 activator project, cell-based, second counter screen, HEK293 TRPC4/5HT1a, Fluo-4 (AID 434977;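 active means calcium signal rise above buffer-control mean plus 5 SD in both duplicates, and also a hit in the primary screen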;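 on activation: plate controls were assay buffer for no effect and maximal serotonin response for full effect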). The conditions noted are these: Fluo-4 calcium flux, at 10 µM; active compounds read high.
Assay [12] can be described thus: serotonin-gated TRPC4 signal block – cell-based, second counter screen, HEK293 TRPC4/5HT1a, Fluo-4, counter-screen for TRPC4 inhibitor project, confirmation (AID 434978;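 active means primary screen active whose calcium signal fell more than 3 SD beyond the full-serotonin control mean in both duplicate plates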;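 further: serotonin given first at submaximal then at maximal dose after compound preincubation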). The conditions noted are these: Fluo-4 calcium flux, at 10 µM; inhibition: active compounds read high, serotonin added to trigger calcium flux unless noted; outcome: serotonin added to trigger calcium flux unless noted. On the technique in general: Counterscreens check selectivity or assay interference.

For assay [13], the system named is TRPC4 (mouse), co-expressed with 5HT1a in HEK293. In words: enhancement of serotonin-evoked TRPC4 response – cell-based, second counter screen, HEK293 TRPC4/5HT1a, Fluo-4, counter-screen for TRPC4 potentiator project, confirmation (AID 434979;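 active means signal rise over 3 SD above mean of control wells given weak agonist, in both repeats and first screen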). The conditions noted are these: Fluo-4 calcium flux, at 10 µM; outcome: serotonin added at its EC20 dose unless noted; potentiation: active compounds read high, serotonin added at its EC20 dose unless noted.

Assay [14] in a line: nonspecific calcium rise without TRPC4 – cell-based, HEK293 mu-opioid receptor line, counter-screen for TRPC4 activator project, confirmation (AID 449723;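 active means hit in primary screen, with calcium signal over 5 SD above buffer well mean in both duplicates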;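 further: counter screen cells carry the mu-opioid receptor alone and lack TRPC4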). The conditions noted are these: HEK293 mu-opioid cells, Fluo-4 calcium fluorescence, at 10 µM; active compounds read high.
The nature of assay [15]: nonspecific potentiation of DAMGO calcium response – cell-based, HEK293 mu-opioid receptor line, counter-screen for TRPC4 allosteric potentiator project, confirmation (AID 449724;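 active means calcium signal rise more than 3 SD above the low-dose agonist control mean, in both duplicate plates and the primary screen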;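 further: HEK293 cells carrying mu-opioid receptor only with no TRPC4 channel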). The conditions noted are these: HEK293 mu-opioid receptor cells, Fluo-4 calcium flux, at 10 µM; compound added before EC20 DAMGO stimulus unless noted.
Assay [16] deals with Short transient receptor potential channel 4 (Mus musculus) (UniProt Q9QUQ5). The experiment in a line: block of DAMGO-driven TRPC4 calcium entry – cell-based, HEK293 TRPC4/mu-opioid, Fluo-4 calcium, dose response (AID 434942;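 active means primary screen inhibitor hit that blocks the TRPC4 channel at some tested dose, yielding a dose curve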).
Sequence of Short transient receptor potential channel 4 (Mus musculus) (Q9QUQ5 whole entry, looked up): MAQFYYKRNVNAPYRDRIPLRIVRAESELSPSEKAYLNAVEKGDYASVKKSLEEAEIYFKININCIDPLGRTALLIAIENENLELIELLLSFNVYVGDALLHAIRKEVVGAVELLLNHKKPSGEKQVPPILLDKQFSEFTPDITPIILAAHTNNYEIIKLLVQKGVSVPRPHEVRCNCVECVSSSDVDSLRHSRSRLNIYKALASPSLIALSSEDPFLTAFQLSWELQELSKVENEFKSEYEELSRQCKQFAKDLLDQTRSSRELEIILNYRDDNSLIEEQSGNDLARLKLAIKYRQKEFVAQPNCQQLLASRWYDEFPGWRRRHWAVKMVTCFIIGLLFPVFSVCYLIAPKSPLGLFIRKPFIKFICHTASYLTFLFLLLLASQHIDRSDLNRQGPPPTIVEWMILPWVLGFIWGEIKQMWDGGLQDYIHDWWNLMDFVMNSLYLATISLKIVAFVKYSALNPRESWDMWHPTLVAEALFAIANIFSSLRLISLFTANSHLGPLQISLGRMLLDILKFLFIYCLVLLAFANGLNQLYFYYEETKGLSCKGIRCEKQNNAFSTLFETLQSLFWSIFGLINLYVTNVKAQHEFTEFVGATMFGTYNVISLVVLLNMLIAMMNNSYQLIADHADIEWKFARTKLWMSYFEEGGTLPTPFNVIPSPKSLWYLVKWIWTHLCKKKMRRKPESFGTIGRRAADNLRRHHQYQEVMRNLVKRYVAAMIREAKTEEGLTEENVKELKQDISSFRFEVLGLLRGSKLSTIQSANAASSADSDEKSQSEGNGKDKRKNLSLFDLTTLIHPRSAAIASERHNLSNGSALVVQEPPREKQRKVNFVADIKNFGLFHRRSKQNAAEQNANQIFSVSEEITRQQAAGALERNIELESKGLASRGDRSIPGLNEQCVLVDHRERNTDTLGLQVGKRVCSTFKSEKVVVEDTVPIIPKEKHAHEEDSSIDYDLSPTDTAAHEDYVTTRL
Assay [17] is described as follows: nonspecific voltage dye response without TRPC6 – cell-based, parental HEK293, counter-screen for TRPC6 modulator project, confirmation (AID 488924;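 active means membrane potential signal moves up or down beyond 5 SD from buffer-only wells, on both duplicate plates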). The settings on record: parental HEK293, membrane potential dye fluorescence; at 10 µM.
Assay [18] in a line: membrane potential response modulators in host HEK293 cells – cell-based, second counter-screen, parental HEK293, membrane potential dye, counter-screen for TRPC6 modulator project, confirmation (AID 488926;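 active means membrane potential signal drops by more than 5 SD from the mean control signal, in both duplicate plates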;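 further: plate controls were acetylcholine ECmax control wells for no effect and buffer only wells for full effect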). The conditions noted are these: parental HEK293, membrane potential dye fluorescence, at 10 µM, after compound, maximal acetylcholine stimulation; active compounds read high.
Assay [19] deals with Transient receptor potential cation channel subfamily C member 4 (mouse). In words: off-target membrane potential effects via mouse TRPC4 – cell-based, HEK293 TRPC4/mu-opioid, membrane potential dye, selectivity assay for TRPC6 modulator project, confirmation (AID 488927;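 active means membrane potential signal moved up or down beyond 5 SD of buffer control wells, in both duplicate plates, actives on both sides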;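 further: plate controls were assay buffer wells for no effect and DAMGO maximal-effect wells for full effect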). The conditions noted are these: membrane potential fluorescence, at 10 µM.
The test system of assay [20] is TRPC4 (transient receptor potential cation channel C4), mouse. In words: DAMGO-evoked mouse TRPC4 response blockade – cell-based, second screen, HEK293 TRPC4/mu-opioid, membrane potential dye, selectivity assay for TRPC6 modulator project, confirmation (AID 488928;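 active means drop in membrane potential signal beyond 5 SD of the control wells in both duplicate plates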;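 further: TRPC4 counter screen for TRPC6 hits run under conditions tuned for TRPC6 not TRPC4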). The conditions noted are these: membrane potential dye fluorescence, at 10 µM, stimulated with maximal-effect DAMGO; active compounds read high.

Assay [21] addresses Short transient receptor potential channel 6 (Mus musculus) (UniProt Q61143). In words: blockers of TRPC6 cation channel activity – HEK293 cells, membrane potential dye, duplicate, confirmation (AID 488960;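 active means fluorescence ratio falls more than 5 SD below the full-stimulation control mean, in both duplicate runs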;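 further: integrated fluorescence ratio of peak minus minimum over baseline after agonist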). The conditions noted are these: ACh-evoked depolarization, at 10 µM; active compounds read high.
For assay [22] the target is unchanged. The experiment in a line: mouse TRPC6 channel activators, confirmation, HEK293 cells, membrane potential dye, duplicate (AID 488961;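 active means ratio signal rise beyond 5 SD above unstimulated control wells' mean, seen in both duplicate runs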). The settings on record: HEK293-TRPC6 membrane potential dye fluorescence, FDSS; at 10 µM.
Assay [23] can be described thus: nonspecific flux increase, KCNQ1-free cells – parental CHO cells, counter-screen for KCNQ1 potentiator project (AID 493006;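 active means duplicate-averaged activation above buffer control mean plus 5 SD of those controls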). The settings on record: parental CHO-K1 cells, FluxOR thallium flux, at 10 µM; active compounds read high.
The target in assay [24] is Potassium voltage-gated channel subfamily KQT member 1 (Homo sapiens) (UniProt P51787). In words: enhancement of KCNQ1 channel thallium flux – FluxOR thallium flux, CHO cells, duplicates, confirmation (AID 493007;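 active means potentiation averaged over duplicate wells exceeding buffer-only control mean by more than 3 SD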;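 on outcome: cells depolarized by a potassium plus thallium sulfate stimulus after compound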;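 on potentiation: 0% = buffer-only wells and 100% = R-L3 activator control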). The settings on record: KCNQ1 cell line, FluxOR thallium flux fluorescence, at 10 µM; active compounds read high, % of reference activator effect, buffer zero.
Sequence of Potassium voltage-gated channel subfamily KQT member 1 (Homo sapiens) (P51787 whole entry, looked up): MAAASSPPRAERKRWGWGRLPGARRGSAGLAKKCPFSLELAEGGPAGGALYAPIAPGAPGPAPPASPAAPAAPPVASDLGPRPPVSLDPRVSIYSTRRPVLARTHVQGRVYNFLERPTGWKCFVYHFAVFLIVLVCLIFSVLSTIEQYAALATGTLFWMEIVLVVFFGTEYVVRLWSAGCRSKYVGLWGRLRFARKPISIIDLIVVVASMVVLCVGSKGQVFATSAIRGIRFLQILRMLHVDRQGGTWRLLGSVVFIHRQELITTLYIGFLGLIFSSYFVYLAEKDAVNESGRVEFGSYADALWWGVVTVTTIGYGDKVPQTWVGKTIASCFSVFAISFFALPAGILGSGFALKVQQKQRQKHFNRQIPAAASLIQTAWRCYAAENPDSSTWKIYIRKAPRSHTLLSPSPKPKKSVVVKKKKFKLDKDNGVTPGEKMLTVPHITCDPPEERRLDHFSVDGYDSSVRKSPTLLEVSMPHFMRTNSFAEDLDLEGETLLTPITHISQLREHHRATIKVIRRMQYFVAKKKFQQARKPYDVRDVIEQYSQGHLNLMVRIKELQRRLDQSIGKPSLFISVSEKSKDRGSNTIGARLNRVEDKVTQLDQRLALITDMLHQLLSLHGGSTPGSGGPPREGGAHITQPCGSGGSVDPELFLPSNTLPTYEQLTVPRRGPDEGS
Assay [25] concerns the target Potassium voltage-gated channel subfamily KQT member 2 (Rattus norvegicus) (UniProt O88943). The experiment in a line: KCNQ2 thallium flux enhancement – KCNQ2-CHO-K1 cells, selectivity assay for KCNQ1 potentiator project (AID 493009;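 active means mean duplicate potentiation above the buffer control mean plus 5 SD of buffer wells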;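 further: assay conditions were tuned for KCNQ1 rather than KCNQ2 modulators; signal is max minus min fluorescence divided by baseline after thallium stimulus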). The conditions noted are these: FluxOR thallium flux fluorescence, at 10 µM; active compounds read high, scaled: buffer 0, activator control 100.

The target in assay [26] is Potassium voltage-gated channel subfamily KQT member 1 (Homo sapiens) (UniProt P51787). In words: KCNQ1 activators by electrophysiology – IonWorks patch clamp, KCNQ1-CHO cells, orthogonal assay for KCNQ1 potentiator project, confirmation (AID 493184;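 active means current rise at least 3 SD above the untreated control mean in each of two repeat wells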). The conditions noted are these: automated patch clamp current, at 10 µM. A general note: Patch clamp records ionic current or voltage across a cell membrane.

Usually inhibition stands for the relative decrease from the control value, in per cent.

For part of these data: Potency and affinity values are given separately. This is one part of the list. The source made the active and inactive calls.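 How the source made its calls, unless noted: active means primary screen hit whose calcium fluorescence ratio, in both repeats, exceeds the weak agonist control mean by 3 SD; inactive means the rest.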

Sequence of Potassium voltage-gated channel subfamily KQT member 2 (Rattus norvegicus) (O88943 whole entry, looked up): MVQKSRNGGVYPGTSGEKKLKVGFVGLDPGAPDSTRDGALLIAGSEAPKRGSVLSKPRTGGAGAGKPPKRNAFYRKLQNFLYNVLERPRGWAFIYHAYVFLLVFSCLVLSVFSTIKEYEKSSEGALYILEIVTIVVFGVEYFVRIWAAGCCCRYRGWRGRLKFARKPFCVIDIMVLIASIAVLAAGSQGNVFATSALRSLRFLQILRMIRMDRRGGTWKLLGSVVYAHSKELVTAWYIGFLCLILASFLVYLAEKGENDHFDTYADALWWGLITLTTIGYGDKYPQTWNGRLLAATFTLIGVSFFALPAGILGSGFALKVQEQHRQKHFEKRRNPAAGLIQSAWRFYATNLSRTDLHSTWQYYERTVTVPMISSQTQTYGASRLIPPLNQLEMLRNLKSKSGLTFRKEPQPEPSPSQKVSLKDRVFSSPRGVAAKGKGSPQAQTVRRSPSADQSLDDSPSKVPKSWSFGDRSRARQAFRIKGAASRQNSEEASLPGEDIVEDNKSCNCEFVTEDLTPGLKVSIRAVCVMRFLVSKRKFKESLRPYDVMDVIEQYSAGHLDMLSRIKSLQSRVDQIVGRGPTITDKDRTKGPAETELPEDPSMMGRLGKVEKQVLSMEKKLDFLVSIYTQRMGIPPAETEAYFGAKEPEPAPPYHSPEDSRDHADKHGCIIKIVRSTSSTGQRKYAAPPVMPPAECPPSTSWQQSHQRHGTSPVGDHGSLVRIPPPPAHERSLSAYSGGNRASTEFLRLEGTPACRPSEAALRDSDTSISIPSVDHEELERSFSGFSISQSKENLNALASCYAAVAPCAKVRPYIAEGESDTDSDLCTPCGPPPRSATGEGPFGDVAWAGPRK

On to `O=[N+]([O-])c1cc2c(cc1CNCCc1ccc3c(c1)OCO3)OCO2`, for which the activation in assay [1] was 62% (active). The result in assay [2], in assay [3], in assay [4], in [7], in assay [9] and in [11] was inactive. Also, the result in assay [14] was inactive. In addition, the inhibition in assay [5] is 91% (active); in [6], 39% (active). Moreover, the outcome in [8], in [10], in [12], in [13] and in assay [15] was “inactive [setting not given]” throughout.
With `COc1ccc(C(CNC(=O)Cc2ccc(Cl)c(Cl)c2)N(C)C)cc1` (stereo unspecified), the activation in assay [1] was 120% (active); in assay [2] it was 95% (active); in assay [9], 40.5% (active). Further, the result in [3], in assay [4], in [5], in [6], in assay [7] and in assay [16] was inactive. Besides, the compound was classed as inactive in [8], in [10], in [11], in assay [12], in [13] and in [14]. Besides, the outcome in assay [15] was inactive.
On to `CN1CCN(c2cc(N3CCNCC3)ccc2[N+](=O)[O-])CC1`, for which the membrane potential signal change in assay [17] was -426% (active). The inhibition in assay [18] is 102% (active); in assay [20], 66.5% (active); in [21], 72.5% (active). For the same compound, in assay [19], the percent change from control (negative = decrease, positive = increase) is -68% (active). The compound was called inactive in assay [22].
`COc1ccc(CNCCc2ccc3c(c2)OCO3)cc1Br`: the activation in assay [1] is 141% (active); in assay [9], 47.5% (active); in assay [11], 27.3% (active). Besides, the outcome in assay [2], in [3], in assay [4], in assay [5], in [6] and in assay [7] was inactive. Besides, the outcome in [16] and in [14] was inactive. For the same compound, the outcome in assay [8], in assay [10], in assay [12], in assay [13] and in assay [15] was “inactive [setting not given]” throughout.
Turning to `CCOC(=O)c1cc(C)n(CCc2cnc[nH]2)c1C`, the activation in [1] was 143% (active); in assay [2], 89% (active); in assay [9] it was 26% (active); in assay [11], 76% (active). The result in assay [3], in assay [4], in [5], in assay [6], in assay [7] and in [16] was inactive. The compound was called inactive in assay [8], in [10], in assay [12], in assay [13], in assay [14] and in assay [15].
With `CCN1CCN(Cc2cc(Br)cc(Br)c2O)CC1`, the activation in assay [1] was 221% (active); in assay [2], 133% (active); in assay [9], 38.5% (active); in [11] it was 70.3% (active). Further, the result in assay [3], in [4], in [5], in [6], in assay [7] and in assay [16] was inactive. The result in assay [8], in assay [10], in [12], in assay [13], in assay [14] and in assay [15] was inactive.
For `Cc1ccc(-n2cc(CNC(C)Cc3cnccn3)c(-c3cccc(C)c3)n2)cc1` (stereo unspecified), the activation was 146% (active) in [1] and 42.5% (active) in assay [9]. Also, the result in assay [2], in assay [3], in assay [4], in [5], in [6] and in assay [7] was inactive. The outcome in [16], in assay [8], in assay [10], in assay [11], in assay [12] and in assay [13] was inactive. Also, the outcome in [14] and in [15] was inactive.
As to `Brc1ccc2c(c1)C(OC1CN3CCC1CC3)c1ccccc1CS2` (stereo unspecified), the result in [23], in assay [25] and in [26] was inactive. In addition, in assay [24], the potentiation was 40.5% (active).
Take `Cc1ccc(C)c(NC(=S)NCCc2cnc[nH]2)c1`: the activation in assay [1] is 137% (active); in assay [11], 69.3% (active). Besides, the result in assay [2], in [3], in assay [4], in assay [5], in [6] and in assay [7] was inactive. Also, the result in [16], in assay [8], in assay [9], in [10], in [12] and in assay [13] was inactive. In addition, the result in assay [14] and in assay [15] was inactive.
For the compound `CCN(CC)C(=O)c1ccc(NC(=O)CSc2nnnn2-c2cc(OC)ccc2OC)cc1`, the outcome in [23], in assay [24], in [25] and in [26] was inactive.
Consider `CN(C)C1(CNC(=O)Nc2ccc(Cl)c(Cl)c2)CCCCC1`, for which the activation in assay [1] is 229% (active); in assay [2] it was 64% (active); in [11] it was 29.4% (active); in assay [14], 42.7% (active). Also, the outcome in assay [3], in assay [4], in [5], in assay [6], in [7] and in [16] was inactive. Further, the compound was classed as inactive in [8], in [9], in [10], in assay [12], in assay [13] and in assay [15].
